# Reference: PubChem BioAssay (Tox21)
# Values without a mark were called inactive. Inconclusive results are not listed. Entries that show only a call come without a potency. The source made the active and inactive calls. Unless noted, calls come from the whole dose curve; as a rule, active = well fitted curve in the direction sought with a large enough effect in the repeat runs; inconclusive = weak or mixed curves; inactive = no such curve, though single readings can be large; an effect the other way counts as inactive or inconclusive.
# Experiments:
# [1] = qHTS assay to identify small molecule antagonists of the estrogen related receptor (ERR) signaling pathway from Tox21 library - cell viability counter screen (AID 1224834); note: nearly all actives have a fitted effect of over 30% in size; note: potency is the fitted concentration of half-maximal effect
# Outline: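 Viability readout (CellTiter-Fluor fluorescence, 30 min at 37 C) multiplexed with the ERR assay; cells treated 17.5 h at 37 C with compounds delivered in DMSO.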
# [2] = qHTS assay to identify small molecule agonists of the constitutive androstane receptor (CAR) signaling pathway - cell viability counter screen (AID 1224836); note: nearly all actives have a fitted effect of over 45% in size
# Outline: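 Counter screen multiplexed with the CAR reporter readout: HepG2 cells co-transfected with hCAR and the CYP2B6-2.2kb construct receive a 15-concentration compound series and 0.75 uM PK11195 (final), then CellTiter-Fluor fluorescence is read after 23 h.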
# [3] = qHTS assay to identify small molecule antagonists of the constitutive androstane receptor (CAR) signaling pathway - cell viability counter screen (AID 1224837); note: nearly all actives have a fitted effect of over 45% in size
# Outline: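 Fluorescence from CellTiter-Fluor served as the viability signal. Human hepatoma HepG2 cells stably bearing hCAR and CYP2B6-2.2kb received compound plus CITCO (50 nM final) for 23 hr.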
# [4] = target: Nuclear receptor subfamily 1 group I member 3 (Homo sapiens) (UniProt Q14994); assay: qHTS assay to identify small molecule antagonists of the constitutive androstane receptor (CAR) signaling pathway (AID 1224838);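 note: HepG2 cells stably expressing hCAR with CYP2B6 luciferase reporter stimulated by CITCO; nearly all actives have a fitted effect of over 40% in size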
# Outline: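 Quantitative HTS in double-stable HepG2-CYP2B6-hCAR cells. After 4 h plating, cells get compound (15 concentrations) and CITCO at 50 nM final, incubate 24 h at 37 C, then ONE-Glo luminescence is read.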
# [5] = target: Nuclear receptor subfamily 1 group I member 3 (Homo sapiens) (UniProt Q14994); assay: qHTS assay to identify small molecule agonists of the constitutive androstane receptor (CAR) signaling pathway (AID 1224839); note: nearly all actives have a fitted effect of over 15% in size; note: potency is the fitted concentration of half-maximal effect
# Outline: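 A 15-concentration quantitative screen uses HepG2 cells co-transfected stably with human CAR and CYP2B6-2.2kb reporter. Treatment lasts 24 h with 0.75 uM PK11195 final present; ONE-Glo luminescence is the signal.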
# [6] = qHTS assay to identify small molecule antagonists of the estrogen related receptor signaling pathway with the pleiotropic PPARgamma coactivator (PGC) from Tox21 10K library - cell viability counter screen (AID 1224840; active = well fitted cell-killing curve with a large enough effect in the repeat runs, not every such curve was filed as active; note: nearly all actives have a fitted effect of over 40% in size)
# Outline: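 Compounds in DMSO, alongside positive and negative controls, were pinned onto PGC/ERR cells (2,000 per well). Exposure lasted 17.5 hours at 37 C, followed by a 30-minute CellTiter-Fluor incubation and fluorescence reading.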
# [7] = qHTS assay to identify small molecule antagonists of the estrogen related receptor signaling pathway with the pleiotropic PPARgamma coactivator (PGC) from Tox21 10K library (AID 1224841; call rule not given here; note: actives are mostly falling curves and most rising ones were filed inactive; nearly all actives have a fitted effect of over 50% in size)
# Outline: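 Compound exposure ran 18 hours at 37 C in PGC/ERR cells (2,000/well) that had first rested 6 hours in a 37 C/5% CO2 incubator. Luciferase activity was then detected with One-Glo after a 30-minute room-temperature step.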
# [8] = qHTS assay to identify small molecule agonists of the estrogen related receptor signaling pathway with the pleiotropic PPARgamma coactivator (PGC) from Tox21 10K library (AID 1224842); note: nearly all actives have a fitted effect of over 15% in size
# Outline: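 PGC/ERR reporter cell line, 2,000 cells per well, incubated 6 h at 37 C before 23 nL compound in DMSO was added. After 18 h at 37 C, One-Glo luminescence read following 30 min at room temperature.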
# [9] = qHTS assay to identify small molecule agonists of the hypoxia (HIF-1) signaling pathway - cell viability counter screen (AID 1224844; calls by dose curve; note: nearly all actives have a fitted effect of over 50% in size; note: potency is the fitted concentration of half-maximal effect)
# Outline: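 Luminescent ATP content (CellTiter-Glo, 30 min, room temperature) served as the viability measure in HRE-bla ME-180 cells exposed to compounds for 17 hrs in low-serum medium (0.5% dialyzed FBS).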
# [10] = qHTS assay to identify small molecule agonists of the hypoxia (HIF-1) signaling pathway (AID 1224846; active = well fitted activation curve with a large enough effect in the signal ratio in the repeat runs, not every such curve was filed as active; the % refers to the signal ratio)
# Outline: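 Measured by blue/green FRET after loading CCF4-AM: beta-lactamase expressed from a hypoxia response element in ME-180 cells. Test agents were delivered in DMSO and left 17 hrs; cells had been plated 5 hrs earlier in low-serum (0.5% dialyzed FBS) medium.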
# [11] = qHTS assay to identify small molecule agonists of H2AX - cell viability counter screen (AID 1224847; calls by dose curve; note: nearly all actives have a fitted effect of over 30% in size; note: potency is the fitted concentration of half-maximal effect; for activity change, negative = cytotoxicity: top concentration of the series differs between compounds)
# Outline: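 We seed wild-type CHO-K1 cells overnight, treat them for 3 hr at 37C with compounds in 15-concentration series, and quantify remaining viability by CellTiter-Glo luminescence.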
# [12] = qHTS assay to identify small molecule antagonists of the estrogen related receptor (ERR) signaling pathway from Tox21 library (AID 1224848); note: nearly all actives have a fitted effect of over 50% in size
# Outline: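 ERR reporter cell line (from NTP) seeded 2,000 cells/well, rested 6 h at 37 C/5% CO2, then pin-dosed with compounds in DMSO. After 18 h at 37 C, ONE-Glo added; luminescence read after 30 min at room temperature.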
# [13] = qHTS assay to identify small molecule agonists of the estrogen related receptor (ERR) signaling pathway from Tox21 library (AID 1224849; calls by dose curve; note: nearly all actives have a fitted effect of over 15% in size); conditions: ERR reporter cell line, ONE-Glo luciferase, 18 h; at 92.4 µM (top of the series) unless noted
# Outline: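 We plated ERR reporter cells, waited 6 h, added compounds in DMSO by pin tool and incubated them 18 h at 37 C. ONE-Glo was then added and luminescence read after 30 min.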
# [14] = qHTS RealTime-Glo MT Cell Viability Assay in HepG2 cells - 24 hour (AID 1224867); note: nearly all actives have a fitted effect of over 50% in size; note: potency is the fitted concentration of half-maximal effect
# Outline: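 Cells + NanoLuc/prosubstrate dispensed (600 cells/well) → 5 h at 37 C/5% CO2 → compounds in DMSO transferred → 40 h incubation at 37 C, luminescence read at 0, 8, 16, 24, 32, 40 h.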
# [15] = qHTS RealTime-Glo MT Cell Viability Assay in HEK293 cells - 32 hour (AID 1224868); note: nearly all actives have a fitted effect of over 50% in size; note: potency is the fitted concentration of half-maximal effect; for activity change, negative = cytotoxic: top concentration of the series differs between compounds
# Outline: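 Tox21 10K qHTS, HEK293, 600 cells/well, RealTime-Glo reagent co-dispensed with cells; 5 h preincubation, compound by pintool, 37 C, luminescence at 0–40 h.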
# [16] = A CellTox Green Cytotoxicity Assay to monitor cytotoxicity in HEK293 cells - 0 hour (AID 1224869); note: nearly all actives have a fitted effect of over 50% in size
# Outline: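 Each value comes from one timepoint of a single continuous run in which HEK293 cells with CellTox Green were exposed to compound for up to 40 h at 37 C, dye fluorescence rising with cell death.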
# [17] = target: Luciferin 4-monooxygenase (Photinus pyralis) (UniProt P08659); assay: qHTS assay to identify small molecule inhibitors of firefly luciferase (AID 1224835); note: nearly all actives have a fitted effect of over 25% in size; note: potency is the fitted concentration of half-maximal effect
# Outline: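 Biochemical qHTS: compounds run as interplate titrations against purified firefly enzyme, with D-luciferin and ATP each at its KM concentration. Light output recorded by CCD imaging.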
# [18] = target: Thyrotropin receptor (Homo sapiens) (UniProt P16473); assay: qHTS assay to identify small molecule agonists of the thyroid stimulating hormone receptor (TSHR) signaling pathway (AID 1224843; calls by dose curve; note: nearly all actives have a fitted effect of over 45% in size)
# Outline: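 TSHR-HEK293 cells in agonist mode, 30 min room-temperature step, then cAMP measured by competitive HTRF (cAMP-d2 with anti-cAMP cryptate) after 1 h at room temperature. Tested at 15 concentrations in triplicate.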
# [19] = qHTS assay to identify small molecule agonists of H2AX (AID 1224845; active = well fitted activation curve with a large enough effect in the signal ratio in the repeat runs, not every such curve was filed as active; the % refers to the signal ratio)
# Outline: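 Wild-type CHO-K1 cells, plated overnight, exposed 3hr at 37C to 15 concentrations (0.76% DMSO final). Lysed, then HTRF anti-pH2AX (S139) cryptate and anti-H2AX-d2 antibodies, 24 hr room temperature; 665/620 nm emission read.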
# Sequence of Luciferin 4-monooxygenase (Photinus pyralis) (P08659 whole entry, looked up): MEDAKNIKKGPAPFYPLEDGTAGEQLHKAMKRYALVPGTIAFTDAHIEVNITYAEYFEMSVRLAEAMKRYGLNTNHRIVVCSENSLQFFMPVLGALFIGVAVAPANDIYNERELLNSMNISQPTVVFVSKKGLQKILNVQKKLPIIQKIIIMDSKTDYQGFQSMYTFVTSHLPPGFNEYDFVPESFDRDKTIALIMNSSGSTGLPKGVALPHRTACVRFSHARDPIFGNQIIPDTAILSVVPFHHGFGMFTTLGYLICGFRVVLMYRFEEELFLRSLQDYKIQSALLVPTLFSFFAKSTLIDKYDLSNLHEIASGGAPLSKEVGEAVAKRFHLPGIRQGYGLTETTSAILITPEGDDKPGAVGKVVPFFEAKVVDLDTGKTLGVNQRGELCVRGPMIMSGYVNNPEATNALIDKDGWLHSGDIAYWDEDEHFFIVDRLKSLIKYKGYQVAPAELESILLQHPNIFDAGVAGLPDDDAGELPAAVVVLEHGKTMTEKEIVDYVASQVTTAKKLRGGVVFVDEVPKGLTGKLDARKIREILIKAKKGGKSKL
# Sequence of Thyrotropin receptor (Homo sapiens) (P16473 whole entry, looked up): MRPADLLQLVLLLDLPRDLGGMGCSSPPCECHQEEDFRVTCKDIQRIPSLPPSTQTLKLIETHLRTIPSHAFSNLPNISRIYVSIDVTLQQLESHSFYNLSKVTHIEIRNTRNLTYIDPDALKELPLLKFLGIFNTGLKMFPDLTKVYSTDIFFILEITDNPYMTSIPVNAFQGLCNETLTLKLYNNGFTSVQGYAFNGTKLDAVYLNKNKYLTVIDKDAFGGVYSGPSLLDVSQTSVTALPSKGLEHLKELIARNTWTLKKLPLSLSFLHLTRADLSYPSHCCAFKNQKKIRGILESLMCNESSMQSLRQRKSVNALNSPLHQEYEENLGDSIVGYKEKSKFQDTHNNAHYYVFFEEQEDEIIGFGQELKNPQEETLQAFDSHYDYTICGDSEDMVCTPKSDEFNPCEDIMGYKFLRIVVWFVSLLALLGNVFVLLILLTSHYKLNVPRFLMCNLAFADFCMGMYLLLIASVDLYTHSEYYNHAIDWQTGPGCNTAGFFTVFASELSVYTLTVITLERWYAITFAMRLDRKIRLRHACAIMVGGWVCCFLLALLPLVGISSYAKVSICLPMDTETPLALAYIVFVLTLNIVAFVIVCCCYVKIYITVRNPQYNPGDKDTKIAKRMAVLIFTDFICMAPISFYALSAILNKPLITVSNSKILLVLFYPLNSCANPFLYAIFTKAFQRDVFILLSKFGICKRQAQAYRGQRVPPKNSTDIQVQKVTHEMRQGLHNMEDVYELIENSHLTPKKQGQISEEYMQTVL
# Sequence of Nuclear receptor subfamily 1 group I member 3 (Homo sapiens) (Q14994 whole entry, looked up): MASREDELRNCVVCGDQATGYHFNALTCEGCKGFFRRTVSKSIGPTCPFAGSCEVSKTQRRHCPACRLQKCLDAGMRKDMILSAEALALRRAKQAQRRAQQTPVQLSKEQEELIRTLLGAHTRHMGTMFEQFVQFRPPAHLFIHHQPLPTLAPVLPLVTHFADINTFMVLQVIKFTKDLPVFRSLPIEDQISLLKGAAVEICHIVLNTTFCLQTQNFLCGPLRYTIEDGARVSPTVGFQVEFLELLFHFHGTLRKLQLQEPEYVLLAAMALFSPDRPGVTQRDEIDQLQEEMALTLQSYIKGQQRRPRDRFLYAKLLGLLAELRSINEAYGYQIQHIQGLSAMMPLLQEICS
structure (smiles),measurement,setting,value
CCN(CC)c1cccc(O)c1,Potency,[1],inactive
same,Potency,[2],inactive
same,Potency,[3],inactive
same,Potency,[4],inactive
same,Potency,[5],55.6 µM (active)
same,Potency,[6],inactive
same,Potency,[7],inactive
same,Potency,[8],inactive
same,Potency,[9],inactive
same,outcome,[10],inactive
same,Potency,[11],inactive
same,Potency,[12],inactive
same,"activity change, positive = activation",[13],2.77%
same,Potency,[14],inactive
same,Potency,[15],inactive
same,Potency,[16],inactive
Nc1nc2ccc(OC(F)(F)F)cc2s1,Potency,[17],24.5 µM (active)
same,Potency,[2],inactive
same,Potency,[3],inactive
same,Potency,[4],inactive
same,Potency,[5],11.9 µM (active)
same,Potency,[6],inactive
same,Potency,[18],inactive
same,Potency,[9],inactive
same,Potency,[19],inactive
same,Potency,[11],inactive
same,Potency,[14],inactive
same,Potency,[16],inactive
Cc1cc([N+](=O)[O-])ccc1N,Potency,[1],33.9 µM (active)
same,Potency,[4],inactive
same,Potency,[5],inactive
same,Potency,[18],inactive
same,Potency,[9],inactive
same,outcome,[10],inactive
same,Potency,[11],inactive
same,Potency,[14],inactive
same,Potency,[15],inactive
same,Potency,[16],inactive
CC1=CC[C@@H]2C[C@H]1C2(C)C,"viability change, negative = cytotoxic",[1],2.93% [at 19 µM]
same,"viability change, negative = cytotoxic",[2],1.82% [at 19 µM]
same,"activity change, negative = cytotoxicity",[3],-2.4% [at 19 µM]
same,"viability change, negative = cytotoxic",[6],-1.25% [at 19 µM]
same,"activity change, negative = cytotoxicity",[9],7.49% [at 15.8 µM]
same,activation (H2AX phosphorylation),[19],1.37% [at 31.6 µM]
same,activation,[10],-1.3% [at 15.8 µM]
same,"activity change, negative = cytotoxicity",[11],0.589% [at 31.6 µM]
same,"activity change, negative = cytotoxicity",[14],0.892% [at 15.8 µM]
same,"activity change, negative = cytotoxic",[15],2.23% [at 15.8 µM]
same,cytotoxicity,[16],0.458% [at 15.8 µM]
CCCCCCCCCCCC(=O)OCC(O)CO (stereo unspecified),Potency,[1],inactive
same,Potency,[2],inactive
same,Potency,[3],inactive
same,Potency,[4],inactive
same,Potency,[5],inactive
same,Potency,[6],inactive
same,Potency,[7],inactive
same,Potency,[8],inactive
same,Potency,[9],inactive
same,Potency,[19],inactive
same,outcome,[10],inactive
same,Potency,[11],inactive
same,Potency,[12],inactive
same,Potency,[14],inactive
same,Potency,[15],inactive
same,Potency,[16],inactive
O=[N+]([O-])c1ccc2ncccc2c1,Potency,[1],inactive
same,Potency,[2],inactive
same,Potency,[3],inactive
same,Potency,[4],inactive
same,Potency,[5],inactive
same,Potency,[6],inactive
same,Potency,[8],inactive
same,Potency,[18],inactive
same,Potency,[9],inactive
same,Potency,[19],inactive
same,outcome,[10],inactive
same,Potency,[11],inactive
same,"activity change, positive = activation",[13],-20.1%
same,Potency,[14],inactive
same,Potency,[15],inactive
same,Potency,[16],inactive
Cc1cccc(C)c1NC(=O)c1cc(S(N)(=O)=O)c(Cl)cc1O,Potency,[1],inactive
same,Potency,[2],inactive
same,Potency,[3],inactive
same,Potency,[4],inactive
same,Potency,[5],inactive
same,Potency,[6],inactive
same,Potency,[9],inactive
same,Potency,[19],inactive
same,outcome,[10],inactive
same,Potency,[11],inactive
same,Potency,[14],inactive
same,Potency,[15],inactive
same,Potency,[16],inactive
CCOC(=O)N1CCC(Nc2ccc(Cl)cc2N)CC1,Potency,[17],inactive
same,Potency,[2],inactive
same,Potency,[3],inactive
same,Potency,[4],inactive
same,Potency,[5],inactive
same,Potency,[6],inactive
same,Potency,[18],inactive
same,Potency,[9],inactive
same,Potency,[19],inactive
same,outcome,[10],inactive
same,Potency,[11],inactive
same,Potency,[14],inactive
same,Potency,[15],inactive
same,Potency,[16],inactive
O=[N+]([O-])C1(Br)COCOC1,Potency,[17],25.2 µM (active)
same,Potency,[3],inactive
same,Potency,[5],inactive
same,Potency,[7],inactive
same,Potency,[8],inactive
same,Potency,[9],38.9 µM (active)
same,Potency,[11],113 µM (active)
same,"activity change, positive = activation",[13],-12.2%
same,Potency,[14],54.9 µM (active)
same,Potency,[15],34.7 µM (active)
same,Potency,[16],inactive
CC/C=C\C/C=C\C/C=C\CCCCCCCC(=O)OCC,Potency,[17],inactive
same,Potency,[2],inactive
same,Potency,[3],inactive
same,Potency,[8],inactive
same,outcome,[10],inactive
same,Potency,[11],inactive
same,Potency,[14],inactive
same,Potency,[15],inactive
same,Potency,[16],inactive
BrC(Br)C(Br)Br,Potency,[1],inactive
same,Potency,[2],inactive
same,Potency,[3],inactive
same,Potency,[4],inactive
same,Potency,[5],inactive
same,Potency,[6],inactive
same,Potency,[18],inactive
same,Potency,[9],inactive
same,Potency,[19],inactive
same,outcome,[10],inactive
same,Potency,[11],inactive
same,Potency,[14],inactive
same,Potency,[15],inactive
same,Potency,[16],inactive
O=C(NC(Cc1cc(=O)[nH]c2ccccc12)C(=O)O)c1ccc(Cl)cc1 (stereo unspecified),Potency,[17],inactive
same,Potency,[2],inactive
same,Potency,[3],inactive
same,Potency,[4],inactive
same,Potency,[5],inactive
same,Potency,[6],inactive
same,Potency,[18],inactive
same,Potency,[9],inactive
same,Potency,[19],inactive
same,outcome,[10],inactive
same,Potency,[11],inactive
same,Potency,[14],inactive
same,Potency,[15],inactive
same,Potency,[16],inactive
